# Only some compounds are listed: those with a hit (about 11% of all), similar ones and a draw of the others.
# ALDH1A1 block: qHTS Assay for Inhibitors of Aldehyde Dehydrogenase 1 (ALDH1A1); Aldehyde dehydrogenase 1A1 (Homo sapiens), P00352; Purified ALDH1A1, NADH fluorescence, propionaldehyde substrate; Potency, µM (titrated, usually from 75.3 µM), inactives show at the top dose activity, negative = inhibition, most hits filed as inhibitors; actives 7.3% (n = 220,000); AID 1030, 2008;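 also: potency is read from the fitted curve at half-maximal effect; plate controls were no enzyme wells and a reference inhibitor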
# Target sequence (P00352 whole entry, looked up): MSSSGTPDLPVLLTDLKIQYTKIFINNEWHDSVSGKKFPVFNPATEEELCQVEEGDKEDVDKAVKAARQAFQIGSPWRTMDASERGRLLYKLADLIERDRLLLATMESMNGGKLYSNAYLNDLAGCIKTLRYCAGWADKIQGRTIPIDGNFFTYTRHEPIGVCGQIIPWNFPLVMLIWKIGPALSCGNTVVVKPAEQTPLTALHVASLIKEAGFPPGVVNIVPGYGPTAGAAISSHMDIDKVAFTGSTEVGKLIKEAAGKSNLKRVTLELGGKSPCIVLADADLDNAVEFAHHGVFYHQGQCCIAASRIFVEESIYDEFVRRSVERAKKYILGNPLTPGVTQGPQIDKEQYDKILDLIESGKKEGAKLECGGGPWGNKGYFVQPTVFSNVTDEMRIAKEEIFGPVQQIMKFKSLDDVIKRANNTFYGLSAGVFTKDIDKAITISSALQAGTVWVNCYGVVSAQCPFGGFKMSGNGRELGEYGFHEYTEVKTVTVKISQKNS
# IMPase Li inh: qHTS Assay for Identifying the Cell-Membrane Permeable IMPase Inhibitors: Potentiation with Lithium; CHO-M1 cells, IP1 TR-FRET (IP-One), carbachol + lithium; actives 0.35% (n = 210,000); AID 1457, 2008; Potency, µM (top dose mostly 59.4 µM), for inactives: at the top dose activity, negative = IMPase inhibition, usual class: inhibitors; active = well fitted inhibition curve with a large enough effect; inconclusive = small, poorly fitted or top-dose-only effect; inactive = no such curve, though single readings can be large or run the other way;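 also: IP1 builds up when IMPase is blocked and the TR-FRET signal falls; potency is read from the fitted curve at half-maximal effect; plate controls were basal vehicle for no effect and high inhibitor control for full effect; nearly all actives have a fitted effect of over 50% in size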
#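 IP1 accumulation measured by competitive TR-FRET in lysed CHO-M1 cells after 30 min compound exposure at 37C, with a small lithium addition to potentiate weak responses. Hill-equation AC50 from ratio and donor-channel data.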
# HPGD inh: qHTS Assay for Inhibitors of HPGD (15-Hydroxyprostaglandin Dehydrogenase) | purified HPGD, NADH fluorescence kinetic, PGE2 substrate | AID 894, 2007 | Potency, µM, for inactives: at the top dose activity change, negative = inhibition, actives largely listed as inhibitors | 15-hydroxyprostaglandin dehydrogenase [NAD(+)] (Homo sapiens), P15428 | actives 4.3% (n = 150,000); also: potency is read from the fitted curve at half-maximal effect
#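 20 nM HPGD preincubated 15 min at room temperature with compound in 50 mM Tris-HCl pH 8, 0.01% Tween 20. Started with 1 mM NAD+ and 30 uM prostaglandin E2; NADH fluorescence (360/450 nm) read 5 times over 30-s intervals, last minus first.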
# IMPase inh: qHTS Assay for Identifying the Cell-Membrane Permeable IMPase Inhibitors. Inositol monophosphatase 1 (Rattus norvegicus), P97697. CHO-M1 cells, IP1 accumulation, HTRF TR-FRET ratio. inhibition (IP1 accumulation), % at 46.1 µM. 120,000 tested, under 10 active. AID 901, 2007; active = well fitted curve in the direction sought with a large enough effect in the signal ratio, not every such curve was filed as active; inconclusive = small, poorly fitted or top-dose-only effect, or a change in a side signal; inactive = no such curve, though single readings can be large or run the other way; the % refers to the signal ratio;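 also: cells stimulated with carbachol in lithium chloride buffer; plate controls were DMSO basal wells for no effect and reference inhibitor wells for full effect; higher means more IMPase inhibition seen as more IP1 and lower FRET ratio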
# Target sequence (P97697 whole entry, looked up): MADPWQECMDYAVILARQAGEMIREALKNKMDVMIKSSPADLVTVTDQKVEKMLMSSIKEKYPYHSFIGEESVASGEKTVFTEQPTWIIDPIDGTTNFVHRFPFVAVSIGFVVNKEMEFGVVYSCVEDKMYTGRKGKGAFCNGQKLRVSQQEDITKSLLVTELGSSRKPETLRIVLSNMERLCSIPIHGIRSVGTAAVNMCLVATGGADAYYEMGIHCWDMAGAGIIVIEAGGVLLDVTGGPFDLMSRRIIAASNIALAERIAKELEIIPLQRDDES
#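 CHO-M1, 2000 cells/well, cultured 16–30 h; cpd up to 46 uM; carbachol (50 uM solution, stimulation buffer w/ 50 mM LiCl, pH 7.4), 30 min 37C; IP-One TR-FRET, 10 min RT; Ex 320/Em 665, 620; Hill-fit AC50.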
# PNC assembly inh: High Content Assay for Compounds that inhibit the Assembly of the Perinucleolar Compartment; PC3M PTB-GFP, PNC prevalence imaging, 16 h; active compounds read low; activity change (PNC), negative = inhibition, % at 10 µM; actives 3.1% (n = 140,000); AID 2417, 2010;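 active = readout at or below -70, meaning at least 70% loss of cells showing the perinucleolar compartment, a nuclear body marking cancer cells; inconclusive = readout between -30 and a set limit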;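 also: plate controls were DMSO wells for no effect and camptothecin positive control wells for full effect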
#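 Read-out is percentage of cells bearing a perinucleolar compartment, from automated 20x imaging of fixed, Hoechst-stained PC3M PTB-GFP cells. Cells were seeded 4 h, then exposed 16 h to compound (23 nl of library stock) in duplicate plates.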
# Numbers without * were called inactive; ? = inconclusive; · = not tested or not shown; [ ] = dose if it differs, or a comment. Unless noted, calls follow the shape of the dose curve; as a rule, active = well fitted inhibition curve with a large enough effect (not every such curve was filed as active); inconclusive = small, poorly fitted or top-dose-only effect, or another doubt; inactive = no such curve, though single readings can be large or run the other way. Unless noted, % is scaled to controls: 0 for no effect and ±100 for the full control effect.
SMILES,ALDH1A1 block,IMPase Li inh,HPGD inh,IMPase inh,PNC assembly inh
O=C(Nc1ccc(O)cc1)c1ccc2c(c1)C(=O)N(Cc1ccco1)C2=O,14µM*,-6%,-9%,·,-15
COC(=O)c1ccc(C(NC(=O)OCc2ccccc2)/C(I)=C/[C@@H](C)C(=O)NCC2CC2)cc1 (some centres undefined),-11%,9%,14µM*,·,·
COc1ccc(Oc2ncc3ncc(=O)n(C)c3n2)cc1,17%,16%,·,·,·
Cc1cc(C)cc(-n2cccc2/C=C2/C(=N)N3C(=NC2=O)SN=C3S(C)(=O)=O)c1,5µM*,-1%,·,·,·
C=CC[C@@H]1C=C[C@H](O/N=C2\c3cc(OC)ccc3O[C@H](c3cccc(OC)c3)[C@H]2O)[C@H](CO)O1,6%[13.5 µM],·,·,·,·
Cc1ccccc1NC(=O)c1cc(C(=O)c2cc(Cl)ccc2O)cn(-c2ccccc2C)c1=O,-3%,13%,10µM*,·,22
Cc1c(Cc2ccccc2)sc(N)c1C(N)=O,16µM*,-3%[38.3 µM],28µM*,4,31
CC(=O)c1ccc(NC(=S)NNC(=O)c2ccncc2)cc1,?,2%,-22%,?,52
CCOC(=O)c1nnn(-c2nonc2N)c1CN1CCCCCC1,2.2µM*,12%[38.3 µM],-6%,-3,2
CCOC(=O)C1CCCN(C(=O)c2cc(-c3ccccc3)on2)C1 (centres undefined),-8%,15%[38.3 µM],28µM*,?,2
CCN(CC)Cc1c(O)ccc2c(-c3ccccc3)cc(=O)oc12,?,-7%[38.3 µM],?,-12,-118*
Nn1cnc2c(c1=O)C1(CCCCC1)Cc1ccccc1-2,?,-4%,2%,·,?
C/C(CCN1CCc2nc(-c3ccccc3)c(-c3ccccc3)cc2C1)=N\O[C@@H](C)CN1CCCCc2nc(C)c(C)cc21,-11%[13.5 µM],·,·,·,·
O=c1c(Cc2ccccc2)c(O)ccn1Cc1ccc2c(c1)OCO2,2.2µM*,3%,·,·,·
c1ccc2c(c1)ncn2CCCCOc1ccc2c(c1)CCC2,14µM*,48%[38.3 µM],?,9,50
CCn1cc(C(=O)OCC(=O)Nc2ccc(C(C)C)cc2)c(=O)c2ccc(C)nc21,14µM*,-2%,·,·,·
CCCCN1C(=O)C2NN=C(C(=O)OCC)C2C1=O (centres undefined),0%,2%[38.3 µM],-17%,-1,63
CCc1c(C)nc(N)n2c(SCC(=O)N3CCN(c4ccccc4OC)CC3)nnc12,1%,6%[38.3 µM],-11%,-3,35
O=C(CSC1CC(=O)N(c2ccc(C(=O)O)cc2)C1=O)Nc1ccc(Cl)cc1 (centres undefined),-7%,3%,·,·,·
COc1cc(NC(=S)NCc2cccnc2)cc(OC)c1,4%,4%,-13%,·,-92*
O=C(/C(=N\Nc1ccccc1)Sc1nnnn1-c1ccccc1)c1ccccc1,1.4µM*,14%,-16%,·,-13
COc1ccc(-c2oc3ncn4nc(COc5ccccc5C)nc4c3c2-c2ccc(OC)cc2)cc1,·,·,·,2,·
CCn1c(SCC(=O)O)nnc1-c1cccnc1,11%,11%,·,·,·
COCCNC(=O)/C(C#N)=C/C(C)=C/c1ccccc1,7%,6%,-21%,·,-10
Cc1cc(=O)[nH]c2c(N=Nc3ccc(O)cc3)c(N)nn12,18µM*,37%,·,·,·
SMILES,ALDH1A1 block,IMPase Li inh,HPGD inh,IMPase inh,PNC assembly inh
COc1ccc(-n2c(Cc3cccn3C)nnc2SCC(=O)Nc2cccc(OC)c2)cc1,?,5%,-20%,11,-5
O=C(Cc1cccs1)NC1C(=O)N2C(C(=O)[O-])=C(C[n+]3ccccc3)CSC12 (centres undefined),28µM*,11%,32µM*,·,·
CCOc1ccc(N2CCc3c(C)nc(SC)nc32)cc1,?,10%,·,·,·
Cc1nn(-c2ccccc2)c(OC(=O)c2ccccc2Br)c1S(=O)(=O)c1ccccc1,·,·,·,-3,·
O=C(COC(=O)Cc1ccsc1)Nc1ccc(Cl)c(S(=O)(=O)N2CCOCC2)c1,5%,-2%,-6%,·,-87*
COc1ccc(NS(=O)(=O)c2ccc3c(c2)[C@H]2C=CC[C@H]2[C@@H](c2ccc(C(=O)O)cc2)N3)cc1,·,·,·,3,·
CC(=O)OC1CC2C(C)(C)C(O)CC[C@@]2(C)C2CC[C@@]3(C)C(c4ccoc4)OC(=O)C4O[C@@]43[C@]12C (some centres undefined),-12%,5%,-2%,·,·
CC(=O)N1CCc2cc(S(=O)(=O)NC(Cc3ccccc3)C(=O)Nc3cc(C)ccn3)ccc21 (centres undefined),10µM*,18%[38.3 µM],-11%,-5,-6
O=C(c1cccc(F)c1)N1CCC2(CC1)CN(c1ccccn1)C2,?,17%,?,·,·
O=C(O)CN(c1ccccc1)C1SC(=O)NC1=O (centres undefined),?,-13%[38.3 µM],-7%,-5,18
COc1ccc(OC)c(-n2cnc3cc(C(=O)NCCCN4CCOCC4)ccc32)c1,-2%,3%[38.3 µM],25µM*,1,-16
CC(C)(C)c1ccc(-c2n[nH]c(=S)n2C2CCCC2)cc1,?,22%[38.3 µM],?,3,-29
O=C(O)c1cccc(Cn2c(Cl)c(/C=N/NC(=O)c3ccccc3)sc2=O)c1,0%,-6%[38.3 µM],-28%,-4,29
CC(N1CCOC1=O)S(=O)(=O)c1ccccc1 (centres undefined),-15%,9%[38.3 µM],-12%,0,-110*
O=C1OC(c2ccc(O)c(-c3ccccc3)c2)(c2ccc(O)c(-c3ccccc3)c2)c2c(Cl)c(Cl)c(Cl)c(Cl)c21,19%[13.5 µM],3%,-8%,·,·
CCOC(=O)c1cc(C)nc(SC)c1C#N,40µM*,·,·,·,·
O=C(OCC(=O)c1c[nH]c2ccccc12)c1cc(Br)ccc1O,-9%,12%,·,·,·
CC(C)N(Cc1cc2ccccc2[nH]c1=O)C(=O)c1ccco1,18µM*,-8%,·,·,·
COc1ccc2c(c1)O[C@@H](c1ccc3c(c1)OCO3)[C@H](OC(=O)NCCOc1ccccc1)C2=O,-7%,13%,-5%,·,·
O=C(Nc1ccc(C(=O)N2CCOCC2)cc1)Nc1ccc(Cl)cc1Cl,-6%,17%,·,·,·
Cc1ccc(Cn2c(SCC(C)C)nc3c2c(=O)n(C)c(=O)n3C)cc1,2µM*,37%[38.3 µM],-25%,-7,?
COc1cc2oc(=O)c3c4c(cc5ccc(c1CCN(C)C)c2c53)OCO4,?,12%,-12%,·,·
O=C1C=C[C@@H](O)[C@H]2[C@@H]3C(=O)N(c4cccc(Oc5ccccc5)c4)C(=O)[C@@H]3CC[C@H]12,-12%[13.5 µM],·,·,·,·
COc1ccc(S(=O)(=O)N(CC(=O)NCCSc2ccc(C)cc2)c2ccc(C)cc2)cc1,·,·,·,-1,·
COC(=O)CN1C(=O)C(O)(CC(=O)c2cccc(Br)c2)c2ccccc21 (centres undefined),0.56µM*,1%[38.3 µM],-4%,-8,-7
CC(C)Cn1c(-c2ccc(Cl)cc2)cnc1SCC(=O)N1CCOCC1,10%,-1%[38.3 µM],-15%,-1,26
Nc1nc(SCc2ccccc2Cl)[nH]c(=O)c1-c1ccccc1,-5%,10%,-14%,-2,?

# Assay outcomes as filed in PubChem.
